The results in this text go back to ChEMBL document CHEMBL3988442, “University of Dundee, Small-Polar-MMV Screening Library” (2021).

What all share (design): scale not given: direction of the effect not stated beside the values
The target of experiment [1] is Protein translocase subunit SecA (Escherichia coli (strain K12)) (UniProt P10408). In words: Assay to Identify E. coli SecA ATPase Inhibitors. The format is functional. The following applies: 30 µM.
Experiment [2] addresses T1, Ubiquitin-activating enzyme e1, putative (Leishmania donovani (strain BPK282A1)) (UniProt E9BSI1).
T1 sequence (whole entry): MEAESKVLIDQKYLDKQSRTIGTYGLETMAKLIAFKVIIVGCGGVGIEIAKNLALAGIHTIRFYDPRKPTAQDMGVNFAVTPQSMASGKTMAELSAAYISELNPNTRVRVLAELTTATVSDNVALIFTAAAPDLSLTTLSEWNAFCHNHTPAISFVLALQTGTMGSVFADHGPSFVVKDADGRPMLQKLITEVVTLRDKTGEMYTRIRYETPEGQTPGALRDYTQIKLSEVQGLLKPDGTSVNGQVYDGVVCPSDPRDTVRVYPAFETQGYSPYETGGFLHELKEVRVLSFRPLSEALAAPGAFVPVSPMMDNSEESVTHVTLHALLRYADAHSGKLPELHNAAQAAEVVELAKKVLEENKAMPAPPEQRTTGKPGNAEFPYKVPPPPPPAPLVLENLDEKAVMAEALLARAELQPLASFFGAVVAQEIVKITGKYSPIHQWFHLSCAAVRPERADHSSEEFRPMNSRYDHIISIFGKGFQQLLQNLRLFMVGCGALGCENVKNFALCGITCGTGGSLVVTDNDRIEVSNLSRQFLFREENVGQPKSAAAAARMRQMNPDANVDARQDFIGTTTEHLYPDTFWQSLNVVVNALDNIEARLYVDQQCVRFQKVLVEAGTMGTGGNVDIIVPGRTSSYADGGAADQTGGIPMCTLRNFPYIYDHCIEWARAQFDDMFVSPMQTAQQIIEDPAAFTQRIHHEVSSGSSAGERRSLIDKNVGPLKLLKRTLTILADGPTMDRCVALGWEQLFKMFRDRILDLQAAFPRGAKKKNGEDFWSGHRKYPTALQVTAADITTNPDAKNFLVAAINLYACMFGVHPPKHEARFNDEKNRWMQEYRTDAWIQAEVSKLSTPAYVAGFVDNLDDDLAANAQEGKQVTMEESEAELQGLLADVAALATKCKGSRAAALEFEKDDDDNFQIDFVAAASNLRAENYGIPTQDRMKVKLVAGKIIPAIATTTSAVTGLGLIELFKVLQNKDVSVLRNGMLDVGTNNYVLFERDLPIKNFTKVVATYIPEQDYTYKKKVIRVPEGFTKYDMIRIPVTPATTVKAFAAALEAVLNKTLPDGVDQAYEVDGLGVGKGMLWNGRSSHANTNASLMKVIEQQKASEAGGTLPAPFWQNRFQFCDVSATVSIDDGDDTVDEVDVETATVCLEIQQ
Put plainly: Leishmania donovani Ubiquitin Activating Enzyme (LdE1). Format: functional. As to conditions: 30 µM.

The target of experiment [3] is AMP-activated protein kinase, AMPK (Homo sapiens) (UniProt P54646+O43741+P54619+Q9UGJ0+Q9Y478+Q13131+Q9UGI9). Put plainly: AMP-dependent Kinase enzyme assay. An in vitro enzyme assay that detects ADP turnover that is directly proportional to AMPK activity. This uses naive AMPK that is activated during the assay with MK-8722. As to conditions: 30 µM. Format: functional.

In experiment [4] the target is Sialic acid-binding Ig-like lectin 9 (Homo sapiens) (UniProt Q9Y336). In words: Hs-Siglec9 ALPHAscreen SOP 20170721. The following applies: 10 µM. For orientation: In Alpha technology, singlet oxygen from a donor bead excites a nearby acceptor bead.
The subject of the next experiment is Trypanosoma cruzi. In words: Trypanosoma cruzi phosphomannomutase and mannose-1-phosphate guanylyltransferase assay. Format: functional. As to conditions: 10 µM.
The target of experiment [5] is T2, Arginase-2, mitochondrial (Homo sapiens) (UniProt P78540).
T2 sequence (whole entry): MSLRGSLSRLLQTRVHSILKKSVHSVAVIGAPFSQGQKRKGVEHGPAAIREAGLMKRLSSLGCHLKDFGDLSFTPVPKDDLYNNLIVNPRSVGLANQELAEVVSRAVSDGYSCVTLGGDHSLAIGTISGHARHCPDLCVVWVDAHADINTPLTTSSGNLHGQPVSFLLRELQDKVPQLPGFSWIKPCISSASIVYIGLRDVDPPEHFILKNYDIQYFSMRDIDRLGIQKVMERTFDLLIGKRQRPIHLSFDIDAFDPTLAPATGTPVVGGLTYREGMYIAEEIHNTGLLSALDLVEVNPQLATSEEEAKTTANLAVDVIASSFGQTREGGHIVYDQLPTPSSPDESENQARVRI
In words: in vitro enzyme assay to detect the production of urea directly proportional to the activity of Arginase II. Further: in the data most compounds retested in dose-response had high values. Format: functional. As to conditions: 33.3 µM.

For experiment [6], the target named is T3, Proteasome subunit beta (Trypanosoma cruzi) (UniProt O96673).
T3 sequence (whole entry): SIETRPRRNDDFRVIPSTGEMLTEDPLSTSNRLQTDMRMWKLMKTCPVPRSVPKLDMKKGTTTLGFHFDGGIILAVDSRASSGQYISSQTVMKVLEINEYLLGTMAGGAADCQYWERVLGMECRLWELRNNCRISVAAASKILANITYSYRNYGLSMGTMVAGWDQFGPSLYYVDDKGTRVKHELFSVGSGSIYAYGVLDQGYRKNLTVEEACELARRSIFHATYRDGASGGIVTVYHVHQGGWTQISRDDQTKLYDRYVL
In words: Trypanosoma cruzi proteasome chymotrypsin-like activity (TcProtChymo) assay. Further: in the data most compounds retested in dose-response had high values. Format: functional. The following applies: 9.37 µM.

For the next experiment, the species on record is Homo sapiens. Put plainly: To identify inhibition of the IFN signalling (Jak-Stat) pathway via expression of an eGFP reporter gene under the control of an IFN-stimulated response element (ISRE) containing MxA promoter. The format is functional. As to conditions: 30 µM. In general terms: Reporter assays use an easily measured gene product as a stand-in for the process of interest.

The target in experiment [7] is T4, Tyrosyl-tRNA synthetase, putative (Trypanosoma cruzi (strain CL Brener)) (UniProt Q4DSP6).
T4 sequence (whole entry): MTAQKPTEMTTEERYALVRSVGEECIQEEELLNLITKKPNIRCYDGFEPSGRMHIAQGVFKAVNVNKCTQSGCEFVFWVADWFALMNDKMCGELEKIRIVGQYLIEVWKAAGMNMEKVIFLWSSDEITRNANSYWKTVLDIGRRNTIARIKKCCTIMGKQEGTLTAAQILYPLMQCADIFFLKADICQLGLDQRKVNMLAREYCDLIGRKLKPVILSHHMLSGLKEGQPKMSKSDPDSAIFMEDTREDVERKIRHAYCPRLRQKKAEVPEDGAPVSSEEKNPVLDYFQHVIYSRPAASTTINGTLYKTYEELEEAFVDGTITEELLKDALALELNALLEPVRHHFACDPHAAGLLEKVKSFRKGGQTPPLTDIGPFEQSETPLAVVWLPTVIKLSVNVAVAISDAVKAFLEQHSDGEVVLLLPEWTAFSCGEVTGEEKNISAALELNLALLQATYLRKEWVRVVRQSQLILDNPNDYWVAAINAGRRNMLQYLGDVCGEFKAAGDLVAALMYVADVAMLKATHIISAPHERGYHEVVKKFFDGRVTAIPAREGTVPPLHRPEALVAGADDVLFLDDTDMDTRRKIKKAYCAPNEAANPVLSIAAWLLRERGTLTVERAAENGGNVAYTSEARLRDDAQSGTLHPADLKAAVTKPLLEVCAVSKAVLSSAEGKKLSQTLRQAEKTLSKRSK
In words: Trypanosoma cruzi tyrosyl tRNA synthetase (TcYRS) _High Tyrosine SOP. Further: in the data most compounds retested in dose-response had high values. Format: functional. As to conditions: 30 µM.

Experiment [8] deals with T4, Tyrosyl-tRNA synthetase, putative (Trypanosoma cruzi (strain CL Brener)). In words: Trypanosoma cruzi tyrosyl tRNA synthetase (TcYRS) SOP. Format: functional. As to conditions: 30 µM.
Experiment [9] deals with Chromo domain-containing protein 1 (Saccharomyces cerevisiae (strain ATCC 204508 / S288c) (Baker's yeast)) (UniProt P32657). In words: ScCHD-1 Enzyme Inhibition Assay. Further: in the data most compounds retested in dose-response had high values. Format: functional. As to conditions: 30 µM.

Each structure is given as a SMILES string. For some of these results: Potency and affinity values are given separately.

Protein translocase subunit SecA (Escherichia coli (strain K12)), sequence (P10408 whole entry): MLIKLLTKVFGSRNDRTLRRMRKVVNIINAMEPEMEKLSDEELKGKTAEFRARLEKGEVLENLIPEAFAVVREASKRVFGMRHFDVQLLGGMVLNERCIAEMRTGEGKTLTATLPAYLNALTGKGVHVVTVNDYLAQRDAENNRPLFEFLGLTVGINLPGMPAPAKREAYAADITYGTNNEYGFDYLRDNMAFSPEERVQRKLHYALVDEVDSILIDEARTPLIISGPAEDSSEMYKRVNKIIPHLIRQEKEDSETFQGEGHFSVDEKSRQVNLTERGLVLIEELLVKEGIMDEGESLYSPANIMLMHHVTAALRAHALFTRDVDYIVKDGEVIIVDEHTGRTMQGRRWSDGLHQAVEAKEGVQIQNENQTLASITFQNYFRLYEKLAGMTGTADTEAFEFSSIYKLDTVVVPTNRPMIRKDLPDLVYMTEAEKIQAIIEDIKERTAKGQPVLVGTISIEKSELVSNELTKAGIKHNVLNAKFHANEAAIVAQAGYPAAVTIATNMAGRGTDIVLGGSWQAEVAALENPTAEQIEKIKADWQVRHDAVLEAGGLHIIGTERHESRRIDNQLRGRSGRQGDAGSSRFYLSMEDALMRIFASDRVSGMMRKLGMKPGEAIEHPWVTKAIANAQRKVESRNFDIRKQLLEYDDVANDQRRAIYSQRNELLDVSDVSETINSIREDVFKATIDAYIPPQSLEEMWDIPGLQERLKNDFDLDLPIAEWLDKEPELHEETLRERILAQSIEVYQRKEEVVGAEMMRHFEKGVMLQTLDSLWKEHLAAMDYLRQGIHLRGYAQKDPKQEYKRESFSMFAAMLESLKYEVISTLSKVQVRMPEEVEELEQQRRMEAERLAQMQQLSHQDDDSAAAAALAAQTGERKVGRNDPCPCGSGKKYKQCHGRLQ
Sialic acid-binding Ig-like lectin 9 (Homo sapiens), sequence (Q9Y336 whole entry): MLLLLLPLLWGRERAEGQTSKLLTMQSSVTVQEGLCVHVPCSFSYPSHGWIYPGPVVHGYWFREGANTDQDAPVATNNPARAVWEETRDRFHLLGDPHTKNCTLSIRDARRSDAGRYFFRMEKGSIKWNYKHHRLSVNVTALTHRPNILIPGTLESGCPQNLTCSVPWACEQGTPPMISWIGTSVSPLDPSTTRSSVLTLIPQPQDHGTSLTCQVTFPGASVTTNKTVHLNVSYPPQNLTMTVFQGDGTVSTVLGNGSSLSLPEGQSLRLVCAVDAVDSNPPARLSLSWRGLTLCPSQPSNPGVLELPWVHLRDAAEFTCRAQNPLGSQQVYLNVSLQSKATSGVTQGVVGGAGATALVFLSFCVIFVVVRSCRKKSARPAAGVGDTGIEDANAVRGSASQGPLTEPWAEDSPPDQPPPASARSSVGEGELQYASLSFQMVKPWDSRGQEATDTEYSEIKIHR
Chromo domain-containing protein 1 (Saccharomyces cerevisiae (strain ATCC 204508 / S288c) (Baker's yeast)), sequence (P32657 whole entry, the tested form may be a part): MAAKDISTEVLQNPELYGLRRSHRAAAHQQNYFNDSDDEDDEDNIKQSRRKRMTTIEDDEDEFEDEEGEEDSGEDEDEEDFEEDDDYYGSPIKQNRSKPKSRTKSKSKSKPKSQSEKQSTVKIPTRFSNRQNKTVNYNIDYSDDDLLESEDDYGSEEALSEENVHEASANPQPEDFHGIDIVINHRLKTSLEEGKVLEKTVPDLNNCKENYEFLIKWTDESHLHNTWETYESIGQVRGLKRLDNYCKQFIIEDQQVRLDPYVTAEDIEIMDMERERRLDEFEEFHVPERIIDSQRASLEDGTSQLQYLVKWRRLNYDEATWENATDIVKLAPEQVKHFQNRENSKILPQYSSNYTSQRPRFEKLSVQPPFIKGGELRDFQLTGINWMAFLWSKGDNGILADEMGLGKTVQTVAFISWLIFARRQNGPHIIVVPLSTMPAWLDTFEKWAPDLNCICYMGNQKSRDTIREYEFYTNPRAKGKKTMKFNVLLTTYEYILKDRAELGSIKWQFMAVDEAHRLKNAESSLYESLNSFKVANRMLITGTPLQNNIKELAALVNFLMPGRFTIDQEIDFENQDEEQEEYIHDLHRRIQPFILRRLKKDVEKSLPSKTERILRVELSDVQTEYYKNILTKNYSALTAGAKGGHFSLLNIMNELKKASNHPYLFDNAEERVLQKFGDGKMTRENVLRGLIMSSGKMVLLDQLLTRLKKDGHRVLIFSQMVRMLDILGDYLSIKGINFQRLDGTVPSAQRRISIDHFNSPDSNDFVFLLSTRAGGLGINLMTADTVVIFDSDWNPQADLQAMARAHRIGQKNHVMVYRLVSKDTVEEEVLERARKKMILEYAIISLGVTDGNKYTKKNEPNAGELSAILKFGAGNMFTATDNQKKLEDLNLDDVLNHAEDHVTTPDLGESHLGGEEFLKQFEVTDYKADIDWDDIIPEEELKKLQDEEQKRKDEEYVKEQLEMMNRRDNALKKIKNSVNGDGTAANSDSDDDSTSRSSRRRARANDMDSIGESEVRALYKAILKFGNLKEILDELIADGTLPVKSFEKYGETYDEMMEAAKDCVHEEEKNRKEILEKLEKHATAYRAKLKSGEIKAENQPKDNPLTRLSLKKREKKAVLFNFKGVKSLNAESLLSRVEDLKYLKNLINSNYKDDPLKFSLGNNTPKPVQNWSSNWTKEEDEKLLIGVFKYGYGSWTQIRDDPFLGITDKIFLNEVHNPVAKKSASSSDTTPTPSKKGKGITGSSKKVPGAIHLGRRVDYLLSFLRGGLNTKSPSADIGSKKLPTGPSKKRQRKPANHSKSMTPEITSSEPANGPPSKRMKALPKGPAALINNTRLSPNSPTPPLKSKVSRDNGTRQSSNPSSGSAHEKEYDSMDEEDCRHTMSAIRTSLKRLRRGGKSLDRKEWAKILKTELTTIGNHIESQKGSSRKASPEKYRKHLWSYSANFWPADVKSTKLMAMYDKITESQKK

For the compound `CN(C)C(=O)N1CCN(C(=O)C(c2ccccc2F)N(C)C)CC1` (stereo unspecified), the Percent Effect is -3.25% in experiment [1]; 9.72% in [2]; -8.74% in [3]; 14.1% in experiment [4]; 6.71% with Trypanosoma cruzi; 7.06% in experiment [5]. For the same compound, the Percent Effect was 14% in experiment [6]; -4.8% in the experiment filed under Homo sapiens; 4.21% in experiment [7]; 7.69% in experiment [8]; -9.49% in [9].
Turning to `O=C(CN1CCCCC1C1OCCO1)Nc1ccc(F)c(F)c1` (stereo unspecified), the Percent Effect in [1] was -3.75%; in experiment [2], 5.41%; in experiment [3] it was 1.85%; in [4], -4.88%; in the experiment with Trypanosoma cruzi, -1.95%; in [5], 0%. Also, the Percent Effect was 6.68% in experiment [6]; 17.6% in the experiment filed under Homo sapiens; 1.98% in [7]; 6.1% in experiment [8]; 2.05% in experiment [9].
As for `N#CC1(C(=O)NCCCNc2ccc(C(F)(F)F)cn2)CCCC1`, the Percent Effect in experiment [1] is 0.186%; in experiment [2], -2.63%; in experiment [3] it was 6.89%; in experiment [4] it was 5.29%; in the experiment with Trypanosoma cruzi, 0.376%; in experiment [5], 1.53%. For the same compound, the Percent Effect in experiment [6] is 7.18%; in the experiment listed under Homo sapiens, 23%; in experiment [7] it was 2.45%; in experiment [8], 4.88%; in [9], -0.995%.
With `Cc1cccc2cc(CNCCCN3CCOCC3)c(=O)[nH]c12`, the Percent Effect was -7.31% in [1]; 17.6% in experiment [2]; -2.19% in experiment [3]; 3.5% in experiment [4]; 6.13% in the experiment on Trypanosoma cruzi; -2.09% in [5]. Further, the Percent Effect in experiment [6] is 11.2%; in the experiment filed under Homo sapiens, 2.24%; in experiment [7] it was 3.23%; in [8], 14.3%; in experiment [9] it was -27.6%.
With `CCc1nc(C2CCCN(C(=O)c3ccc(OC(C)C)nc3)C2)no1` (stereo unspecified), the Percent Effect was -8.81% in [1]; 5.2% in experiment [2]; -0.62% in experiment [3]; -8.98% in [4]; -3.43% in the experiment with Trypanosoma cruzi; 3.16% in experiment [5]. For the same compound, the Percent Effect in experiment [6] is 1.05%; in the experiment listed under Homo sapiens, 15.9%; in experiment [7], -0.952%; in [8], 0%; in experiment [9], -17.8%.
As to `CN1N=C(C(=O)N(Cc2ccco2)C2CC2)CCC1=O`, the Percent Effect is -3.94% in experiment [1]; 0% in experiment [2]; 7.53% in experiment [3]; 0.679% in [4]; 1.46% with Trypanosoma cruzi; -1.18% in [5]. In addition, the Percent Effect in experiment [6] amounted to 9.49%; in the experiment listed under Homo sapiens, 4.75%; in experiment [7], 4.25%; in [8], 5.2%; in experiment [9], 8.43%.
On to `CCC(CC)c1cc(CNC(=O)N2CCOCC2CC)on1` (stereo unspecified), for which the Percent Effect in experiment [1] was -3.39%; in [2], 0%; in experiment [3], -0.644%; in [4], 2.45%; in the experiment on Trypanosoma cruzi it was 7.33%; in [5] it was -1.24%. Moreover, the Percent Effect in experiment [6] was 0.0858%; in the experiment filed under Homo sapiens it was -31.4%; in experiment [7], 0%; in [8], 1.24%; in experiment [9], -0.017%.
On to `COCC(=O)N1CCC(c2cccc(Cc3ccc(F)cc3)n2)CC1`, for which the Percent Effect is 0.623% in experiment [1]; 9.46% in experiment [2]; 7.38% in experiment [3]; -1.91% in experiment [4]; -6.13% in the experiment with Trypanosoma cruzi; 3.94% in experiment [5]. Besides, the Percent Effect in [6] is 5.15%; in the experiment listed under Homo sapiens, 22.7%; in [7], 2.15%; in [8], 11.7%; in experiment [9] it was -12.4%.
For `CCOCCCNC(=O)c1ccccc1S(C)(=O)=O`, the Percent Effect in experiment [1] was -4.36%; in [2] it was 0%; in [3], 7.43%; in experiment [4] it was 5.86%; with Trypanosoma cruzi, 2.82%; in experiment [5], -8.28%. In addition, the Percent Effect is 11.6% in [6]; -12.4% in the experiment listed under Homo sapiens; 1.06% in [7]; 5.2% in experiment [8]; 0.767% in experiment [9].
`COCCNC(=O)[C@H]1CN(Cc2nccs2)C[C@H]2OCC[C@@H]12`: the Percent Effect was -3.36% in experiment [1]; 16.4% in experiment [2]; -2.81% in experiment [3]; 11.4% in [4]; 3.17% in the experiment on Trypanosoma cruzi; 2.4% in experiment [5]. Moreover, the Percent Effect was 6.25% in experiment [6]; 15.8% in the experiment filed under Homo sapiens; 5.21% in [7]; 1.24% in [8]; -0.333% in [9].
`CNC(=O)Cn1cc(C#N)c(=O)c2cc(Br)ccc21`: the Percent Effect in [1] was -5.47%; in [2], 13.3%; in experiment [3], -4.43%; in experiment [4], 16.9%; in the experiment on Trypanosoma cruzi it was 7.3%; in [5] it was 7.29%. For the same compound, the Percent Effect in [6] worked out at 15.2%; in the experiment filed under Homo sapiens, 9.36%; in [7], 3.83%; in [8] it was 13.6%; in experiment [9] it was 38.7%.
